Screens (PubChem BioAssay)
Sampled rows, rich in hits. Any-hit rate of the full collection: about 19%.
TDP1 cell noCPT – qHTS for Inhibitors of human tyrosyl-DNA phosphodiesterase 1 (TDP1): qHTS in cells in absence of CPT; Potency, µM (titrated, usually from 46.2 µM), most hits filed as inhibitors; 15% of 420,000 active; DT40 Tdp1-/- hTDP1 cells, no CPT, ATP luminescence, 48 h; further: nearly all actives have a fitted effect of over 55% in size
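Readout: luminescence from CellTiter-Glo after 30 min in the dark at RT. Cells: DT40 Tdp1-/- with stable hTDP1, 400/well. Exposure: compounds alone, ≥48 hr, 37 °C.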
TDP1 cell CPT – DT40-hTDP1 cell growth loss with CPT | 12% of 420,000 active | Potency, µM (titrated, usually from 46.2 µM), most hits filed as inhibitors | chicken DT40 Tdp1-/-;hTDP1 cells + 20 nM CPT, ATP luminescence, 48 h; further: nearly all actives have a fitted effect of over 55% in size
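Chicken DT40 Tdp1-/- cells complemented with human TDP1, 400 cells/well, exposed to compounds plus 20 nM camptothecin for at least 48 h at 37 C; viability read as ATP content by CellTiter-Glo luminescence.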
Giardia killer – Giardia lamblia killing | Giardia lamblia trophozoite viability | activity change, % at 7.66 µM, hits read low | 0.15% of 340,000 active | AID 540267; in the data active means activity change below about -80%; inconclusive means between about -30% and that limit;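 further: parasites exposed to compound for two days anaerobically before the ATP read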
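Trophozoites 100 cells/well + cpd; 48 hrs, 37 deg C, anaerobic. ATPLite 1-Step added, 15-30 min RT, luminescence read (ATP-based viability).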
ELG1 DNA repair – ELG1-dependent DNA repair inhibition | HEK293T ELG1-luciferase reporter, luminescence, 16 h; DNA damage induced by 5-fluorouridine | Potency, µM (series often up to 46.1 µM), hits mostly inhibitors | 2.3% of 330,000 active | AID 504467; further: nearly all actives have a fitted effect of over 55% in size
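In this reporter screen, reduction of luminescence relative to DMSO vehicle indicated activity. Compounds and 5-fluorouridine were added together to 2,000 cells per well, incubated for 16 hr at 37 °C, then developed with ONE-Glo.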
IL-1B inflam inh – inflammasome signaling inhibition, IL-1 beta readout; THP-1 LPS/ATP IL-1B secretion, AlphaLISA, 16 h; hits give low values; activity change, % at 57.5 µM; 4.7% of 360,000 active; in the data active means activity change below about -50%; inconclusive means mostly about -30% to -49%
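THP-1 cells pretreated 1 hr with compounds (up to 57.5 uM final), then stimulated with LPS (250 ng/mL final) plus ATP (1.25 mM final); secreted IL-1B measured by AlphaLISA after 16 hr, decreased signal indicating inhibition.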
TDP1 block – blocks human tyrosyl-DNA phosphodiesterase 1; Potency, µM (titrated, usually from 130 µM), actives largely listed as inhibitors; 0.28% of 350,000 active; recombinant TDP1, AlphaScreen DNA substrate cleavage; further: nearly all actives have a fitted effect of over 40% in size
Target sequence (Q9NUW8 whole entry, looked up): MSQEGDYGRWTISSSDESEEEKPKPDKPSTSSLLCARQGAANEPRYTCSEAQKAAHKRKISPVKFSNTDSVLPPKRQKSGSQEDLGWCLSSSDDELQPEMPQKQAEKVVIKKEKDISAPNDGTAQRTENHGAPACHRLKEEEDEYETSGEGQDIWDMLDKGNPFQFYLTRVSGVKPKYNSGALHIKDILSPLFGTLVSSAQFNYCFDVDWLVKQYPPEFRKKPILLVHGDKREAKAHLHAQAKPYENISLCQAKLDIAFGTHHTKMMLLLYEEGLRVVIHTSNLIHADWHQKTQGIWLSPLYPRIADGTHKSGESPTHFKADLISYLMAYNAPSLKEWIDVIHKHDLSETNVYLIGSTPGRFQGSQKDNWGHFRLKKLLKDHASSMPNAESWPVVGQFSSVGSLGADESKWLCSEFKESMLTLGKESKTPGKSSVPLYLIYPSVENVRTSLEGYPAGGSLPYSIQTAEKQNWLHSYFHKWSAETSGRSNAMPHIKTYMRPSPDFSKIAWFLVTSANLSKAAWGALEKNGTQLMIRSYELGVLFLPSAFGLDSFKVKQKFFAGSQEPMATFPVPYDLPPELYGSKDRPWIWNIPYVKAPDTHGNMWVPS
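Recombinant E. coli-expressed Tdp1 (1 nM) preincubated with compound 15 min at RT, then 5'-biotin/3'-phosphotyrosine-FITC DNA substrate (15 nM) added for 5 min. AlphaScreen beads (10 ug/ml) added, 10 min RT; tyrosine-FITC cleavage read as signal loss.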
A number is an active result; – = inactive; ? = inconclusive; · = not tested or not shown; [ ] = dose if it differs, or a comment. Unless noted, the call rests on the fitted dose curve; in most records, active means well fitted curve in the direction sought with a large enough effect; inconclusive means small, poorly fitted or top-dose-only effect, or another doubt; inactive means no such curve, though single readings can be large; an effect the other way counts as inactive or inconclusive.

SMILES	TDP1 cell noCPT	TDP1 cell CPT	Giardia killer	ELG1 DNA repair	IL-1B inflam inh	TDP1 block
CC(=O)c1ccccc1NCC(=O)Nc1ccc(C)cc1	–	–	–	–	–	–
CCOC(=O)C1=C(c2ccccc2)OC(N)=C(C#N)C1c1cccs1 (stereo not given)	–	–	–	–	–	–
Cc1ccc(CN2C(=O)c3ccccc3C2c2nnnn2-c2c(C)cccc2C)cc1 (stereo not given)	29µM	?	·	·	–	·
COc1c(C(=O)Nc2ccc(Br)cn2)ccc2ccccc12	–	–	–	?	–	·
CCC1CCCCN1C(=O)c1c[nH]c2ccc(S(=O)(=O)Nc3cccc(OC)c3)cc2c1=O (stereo not given)	–	–	·	·	·	·
CSc1ccc(CCNC(=O)c2cccc3c2C(=O)N(C2CCCCC2)C3)cc1	?	?	–	?	–	–
COC(CNC(=O)c1coc2nc3ccccc3nc12)OC	–	–	?	–	–	–
COc1ccc(Cl)cc1NC(=O)Cn1c(=O)n(Cc2cccs2)c(=O)c2cccnc21	18µM	?	·	·	·	–
CCn1c2ccccc2c2cc(/C=N/NC(=O)c3ccc(O)cc3)ccc21	26µM	23µM	–	?	–	–
O=S(=O)(c1ccc(Cl)cc1)N1CCCC(c2nc(-c3ccc(F)cc3)no2)C1 (stereo not given)	?	15µM	–	–	–	–
CN(Cc1ccccc1)C(=O)C1CCN(S(=O)(=O)c2cccc3nonc23)CC1	?	–	–	–	–	–
COc1ccc(-c2cc(-c3ccccc3)nc(SCC(=O)Nc3ncc(C)s3)c2C#N)cc1	?	–	–	?	–	–
CCc1ccccc1NC(=O)CN(C1CCCCC1)S(C)(=O)=O	–	–	–	–	–	·
COc1ccc(/C=N/Nc2cc(C)nc3c(C)cccc23)cc1	21µM	?	?	–	?	–
CN(/N=C/c1cccc(Br)c1)C1=NS(=O)(=O)c2ccccc21	23µM	?	–	?	?	·
O=c1c2c(nc3nc(SCc4ccccc4)[nH]n13)CCC2	–	–	–	–	–	–
Cc1ccc(-c2cc3onc(-c4ccccc4)c3c(=O)n2C)cc1	?	?	–	?	–	–
COc1cc(C(=O)OC(C)CN2C(C)CCCC2C)cc(OC)c1OC (stereo not given)	–	–	–	–	–	–
COc1cccc(Cn2c(NCc3cccnc3)nc3c2c(=O)n(C)c(=O)n3C)c1	1.03µM	1.03µM	–	?	–	–
COc1ccc(C2CC(=O)c3c(C)nc(N4CCN(Cc5ccccc5)CC4)nc3C2)cc1OC (stereo not given)	13µM	12µM	–	?	–	–
Cc1ccc(CNC(=O)COCc2cc(-c3cccs3)on2)cc1	–	?	·	·	·	–
COc1cc(Cc2nccc3cc(OC)c(OC)cc23)c(S(=O)(=O)O)cc1OC	–	–	–	–	–	·
Cc1ccc(C(=O)NC(C(=O)Nc2cccc(S(N)(=O)=O)c2)C(C)C)cc1 (stereo not given)	–	–	–	–	–	–
COc1ccc(S(=O)(=O)/N=C2/C=CC(=O)C(C)=C2C)cc1	1.6µM	1.8µM	–	–	–	–
CCSc1nnc(NC(=O)c2cccc(OCc3c(C)noc3C)c2)s1	–	–	–	?	–	–
SMILES	TDP1 cell noCPT	TDP1 cell CPT	Giardia killer	ELG1 DNA repair	IL-1B inflam inh	TDP1 block
O=C(Cn1cncn1)N/N=C/c1cc([N+](=O)[O-])ccc1O	–	–	–	?	–	–
O=C(CSc1nnc(NC(=O)c2c(F)cccc2F)s1)NCc1ccc(F)cc1	–	–	–	–	–	·
CCOc1ccc(/C=C/C(=O)NCc2ccccc2)cc1	?	–	–	?	–	–
CCc1ccccc1CC1CN(Cc2ccccc2)Cc2ccccc2N1c1ccc(OC)cc1 (stereo not given)	12µM	?	·	·	–	·
COc1ccc(C(=O)N2CCCC(c3nc(-c4cccs4)no3)C2)cc1 (stereo not given)	?	?	–	–	–	–
CCCN1CCC(N2CCN(c3cccc(C(F)(F)F)c3)CC2)CC1	20.6µM	23.1µM	–	–	–	–
Cc1cccc(N2CCN(c3ccc4cc(S(=O)(=O)N5CCCCC5)ccc4n3)CC2C)c1 (stereo not given)	16µM	12µM	–	–	–	–
COc1ccc(-c2c(C3C4C=CCCC4(C)C(=O)N3Cc3ccccc3)ccc3ccccc23)cc1 (stereo not given)	·	·	–	·	·	–
Cc1cccc(NC(=O)COC(=O)C(NC(=O)c2cccc(S(=O)(=O)N3CCOCC3)c2)C(C)C)c1 (stereo not given)	–	–	–	·	–	·
FC(F)(F)c1ccc(Nc2nnnc3ccccc23)cc1	3.7µM	?	–	–	–	·
Cc1cc(NC(=O)CCC(=O)N(Cc2ccco2)C(C(=O)NC2CCCC2)c2ccccc2C)no1 (stereo not given)	23µM	23µM	–	?	–	–
COc1ccc(CN2CCCC(n3cc(C(=O)N4CCCCC4)nn3)C2)cc1OC (stereo not given)	–	–[9.04 µM]	·	·	·	·
CC1CCCC(C)N1CC(O)COC1CCC(C(C)(C)C)CC1 (stereo not given)	21µM	23µM	–	?	–	·
ON=C1C2CC=C(c3ccccc3)C1CCC2 (stereo not given)	–	?	–	·	-58	·
COc1ccccc1-c1cc(NC(C)=O)c2ncc(-c3ccc(S(C)(=O)=O)cc3)n2c1	?	?	·	·	–	·
CCOC(=O)c1c(CSc2ccccc2)oc2ccc(O)cc12	20.6µM	?	–	–	–	–
CCOC(=O)c1c(NC(=O)c2cc3n(n2)C(C(F)(F)F)CC(c2ccccc2)N3)sc(C)c1C (stereo not given)	14.6µM	?	–	?	–	–
Cc1cn2c(=O)cc(COc3cccc(NC(=O)c4ccccc4Cl)c3)nc2s1	13µM	?	·	·	·	–
C=C1NN(CC2CC2)C(=O)N1c1ccc(OCc2ccccc2)cc1	13µM	?	·	·	·	·
CCCCOc1ccc(C(=O)Nc2ccc(OCC(=O)N3CCOCC3)cc2)cc1	–	–	–	?	–	–
